Reference: PubChem BioAssay (NCI)
This is part of a sample that, as a whole, favours compounds with a hit. Of some 79,000 tested, about 15% had one in any assay. Calls of active or inactive are those of the source. No stated cut-off is given here; in the data, active means growth inhibition above about 70%; inactive means the rest.

Key:
[1] = NCI Yeast Anticancer Drug Screen. Data for the rad52 strain (AID 147);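 further: 0% = growth of vehicle-treated control cultures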; settings: S. cerevisiae rad52 mutant growth inhibition, active compounds read high
Procedure, shortened: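 The repair-mutant yeast strain was incubated with compounds, then growth was read and inhibition derived relative to vehicle.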

[2] = NCI Yeast Anticancer Drug Screen. Data for the wt1 strain (AID 149);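 further: 0% = growth of vehicle-treated wt1 cultures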; settings: S. cerevisiae wt1 strain (SPY 50644) growth inhibition, active compounds read high
Procedure, shortened: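 wt1 strain grown with compound or vehicle; inhibition taken from the growth difference.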

[3] = NCI Yeast Anticancer Drug Screen. Data for the rad50EPP+ strain (AID 151);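 further: 0% = growth of vehicle-treated control cultures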; settings: S. cerevisiae rad50 mutant strain, active compounds read high
Procedure, shortened: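 Vehicle-normalised growth inhibition; rad50EPP+ yeast strain, altered in DNA damage repair, compound-treated.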

[4] = NCI Yeast Anticancer Drug Screen. Data for the mgt1 strain (AID 153); settings: S. cerevisiae mgt1 mutant growth inhibition, active compounds read high
Procedure, shortened: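 Vehicle-normalized growth inhibition is determined in mgt1 yeast, a strain selected for a defined alteration in DNA repair or cell cycle control.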

[5] = NCI Yeast Anticancer Drug Screen. Data for the rad50 strain (AID 155);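 further: 0% = growth of vehicle-only cultures of the same strain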; settings: S. cerevisiae rad50 strain growth inhibition, active compounds read high
Procedure, shortened: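 DNA repair mutant yeast, compound exposure, growth read-out; inhibition is taken relative to vehicle.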

[6] = NCI Yeast Anticancer Drug Screen. Data for the mec2-1 strain (AID 157); settings: S. cerevisiae mec2-1 strain, active compounds read high
Procedure, shortened: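 Mutant yeast (mec2-1) grown with compound; growth inhibition relative to vehicle control reported.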

[7] = NCI Yeast Anticancer Drug Screen. Data for the rad14 strain (AID 159);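 further: 0% = growth of vehicle-treated control cultures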; settings: S. cerevisiae rad14 strain growth inhibition, active compounds read high
Procedure, shortened: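 DNA repair-defective yeast, compound-exposed; % growth inhibition derived by comparison with vehicle-treated controls.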

[8] = NCI Yeast Anticancer Drug Screen. Data for the sgs1 mgt1 strain (AID 161);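 further: 0% = growth of cultures given vehicle only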; settings: S. cerevisiae sgs1 mgt1 strain, active compounds read high
Procedure, shortened: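 Growth of a repair-deficient yeast mutant was monitored after compound treatment and expressed as inhibition relative to vehicle-treated cultures.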

[9] = NCI Yeast Anticancer Drug Screen. Data for the CLN2oe strain (AID 163);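 further: 0% = growth of vehicle-only control cultures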; settings: S. cerevisiae CLN2oe strain, active compounds read high
Procedure, shortened: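 Compounds are applied to yeast harbouring a defined cell-cycle control change; reduced growth compared with vehicle-treated controls gives the value.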

[10] = NCI Yeast Anticancer Drug Screen. Data for the cln2 rad14 strain (AID 165);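 further: 0% = growth equal to vehicle treated cultures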; settings: S. cerevisiae cln2 rad14 strain, active compounds read high
Procedure, shortened: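 Readout is yeast growth inhibition versus vehicle-treated controls, using a strain with cln2 and rad14 alterations exposed to compound.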

[11] = NCI Yeast Anticancer Drug Screen. Data for the bub3 strain (AID 167); settings: S. cerevisiae bub3 mutant strain, active compounds read high
Procedure, shortened: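 In this screen, a yeast mutant lacking normal mitotic checkpoint function is challenged with compound. Relative growth versus vehicle gives the inhibition value.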

[12] = NCI Yeast Anticancer Drug Screen. Data for the wt2 strain (AID 169);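 further: 0% = growth of vehicle-treated yeast cultures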; settings: S. cerevisiae wt2 strain growth inhibition, active compounds read high
Procedure, shortened: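 Against vehicle-treated controls, the growth of yeast exposed to each compound was compared, and the inhibition was recorded.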

[13] = NCI Yeast Anticancer Drug Screen. Data for the mlh1 strain (AID 171);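 further: 0% = growth of vehicle-treated control cultures of the same strain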; settings: S. cerevisiae mlh1 strain growth inhibition, active compounds read high
Procedure, shortened: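 Measured: yeast growth. Reference: vehicle-treated controls. Organism: strain with a defined alteration affecting DNA damage repair or cell cycle control, treated with compound.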

[14] = NCI Yeast Anticancer Drug Screen. Data for the sgs1 strain (AID 173);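 further: 0% = growth of vehicle-only control cultures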; settings: S. cerevisiae sgs1 mutant, active compounds read high
Procedure, shortened: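 Each compound was added to cultures of the altered yeast strain. Growth was recorded, and inhibition was derived by comparison with vehicle controls.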

[15] = NCI Yeast Anticancer Drug Screen. Data for the mlh1 rad18 strain (AID 175); settings: S. cerevisiae mlh1 rad18 strain growth inhibition, active compounds read high
Procedure, shortened: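 Genetically defined yeast (DNA repair-deficient) exposed to compounds; growth inhibition determined relative to vehicle.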

[16] = NCI Yeast Anticancer Drug Screen. Data for the rad18 strain (AID 177); settings: S. cerevisiae rad18 mutant growth inhibition, active compounds read high
Procedure, shortened: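 Vehicle-treated cultures served as the baseline for scoring compound-induced growth inhibition in DNA-repair-mutant yeast.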

[17] = at 5.0 µM (retest, dose inferred, filed as 0.5)
[18] = at 50.0 µM (retest, dose inferred, filed as 5.0)

Measured: growth inhibition

CCOP(=O)(OCC)/C(C#N)=C/c1cccc(Oc2ccccc2)c1
inactive: [1]; at 1.2 µM -17% | [1]; at 3.7 µM -14% | [1]; at 11.0 µM 60% | [2]; at 1.2 µM -13% | [2]; at 3.7 µM -26% | [2]; at 11.0 µM 56% | [3]; at 1.2 µM 0% | [3]; at 3.7 µM -7% | [3]; at 11.0 µM 7% | [3]; at 33.0 µM 7% | [3]; at 100.0 µM 62% | [4]; at 1.2 µM -32% | [4]; at 3.7 µM -40% | [4]; at 11.0 µM 28% | [5]; at 1.2 µM -30% | [5]; at 3.7 µM -30% | [5]; [17] 2% | [5]; at 11.0 µM 42% | [6]; at 1.2 µM -8% | [6]; at 3.7 µM 1% | [6]; [17] -7% | [6]; at 11.0 µM 45% | [7]; at 1.2 µM -40% | [7]; at 3.7 µM -39% | [7]; at 11.0 µM 35% | [8]; [17] 1% | [9]; at 1.2 µM -12% | [9]; at 3.7 µM -23% | [9]; at 11.0 µM 42% | [10]; [17] -4% | [11]; at 1.2 µM -11% | [11]; at 3.7 µM -19% | [11]; [17] 22% | [11]; at 11.0 µM 41% | [12]; at 1.2 µM 1% | [12]; at 3.7 µM 1% | [12]; at 11.0 µM 38% | [13]; at 1.2 µM -2% | [13]; at 3.7 µM 9% | [13]; at 11.0 µM 48% | [14]; at 1.2 µM 10% | [14]; at 3.7 µM 3% | [14]; at 11.0 µM 44% | [15]; [17] -8% | [15]; [18] -3% | [16]; at 1.2 µM -6% | [16]; at 3.7 µM -16% | [16]; at 11.0 µM 53%
active: [1]; at 33.0 µM 95% | [1]; at 100.0 µM 96% | [2]; at 33.0 µM 96% | [2]; at 100.0 µM 97% | [4]; at 33.0 µM 95% | [4]; at 100.0 µM 96% | [5]; at 33.0 µM 96% | [5]; [18] 96% | [5]; at 50.0 µM 90.2% | [5]; at 100.0 µM 96% | [6]; at 33.0 µM 97% | [6]; [18] 98% | [6]; at 50.0 µM 93.5% | [6]; at 100.0 µM 98% | [7]; at 33.0 µM 94% | [7]; at 100.0 µM 96% | [8]; [18] 96% | [8]; at 50.0 µM 91.2% | [9]; at 33.0 µM 97% | [9]; at 100.0 µM 97% | [10]; [18] 97% | [10]; at 50.0 µM 90.5% | [11]; at 33.0 µM 97% | [11]; [18] 95% | [11]; at 50.0 µM 90.3% | [11]; at 100.0 µM 97% | [12]; at 33.0 µM 96% | [12]; at 100.0 µM 97% | [13]; at 33.0 µM 96% | [13]; at 100.0 µM 97% | [14]; at 33.0 µM 97% | [14]; at 100.0 µM 98% | [15]; at 50.0 µM 88.8% | [16]; at 33.0 µM 97% | [16]; at 100.0 µM 97%

COc1ccc(C2CC(C)(N3CCCC3)Oc3cc4c(cc32)OCO4)cc1 (stereo unspecified)
active: [1]; at 100.0 µM 94% | [4]; at 100.0 µM 85% | [5]; at 100.0 µM 92% | [11]; [18] 74% | [11]; at 100.0 µM 87% | [12]; at 100.0 µM 92% | [13]; at 100.0 µM 83% | [14]; at 100.0 µM 83% | [15]; [18] 75% | [15]; at 50.0 µM 76.7% | [16]; at 100.0 µM 77%
inactive: [1]; at 1.2 µM 4% | [1]; at 3.7 µM 5% | [1]; at 11.0 µM 4% | [1]; at 33.0 µM 32% | [2]; at 1.2 µM -3% | [2]; at 3.7 µM -3% | [2]; at 11.0 µM -5% | [2]; at 33.0 µM -9% | [2]; at 100.0 µM 11% | [3]; at 1.2 µM 4% | [3]; at 3.7 µM 4% | [3]; at 11.0 µM 3% | [3]; at 33.0 µM 9% | [3]; at 100.0 µM -3% | [4]; at 1.2 µM -1% | [4]; at 3.7 µM -1% | [4]; at 11.0 µM -3% | [4]; at 33.0 µM -5% | [5]; at 1.2 µM 5% | [5]; at 3.7 µM 1% | [5]; [17] -7% | [5]; at 11.0 µM 0% | [5]; at 33.0 µM 37% | [5]; [18] 25% | [5]; at 50.0 µM 64.5% | [6]; at 1.2 µM -1% | [6]; at 3.7 µM -1% | [6]; [17] 11% | [6]; at 11.0 µM -4% | [6]; at 33.0 µM 1% | [6]; [18] 9% | [6]; at 50.0 µM 9.8% | [6]; at 100.0 µM 36% | [7]; at 1.2 µM 0% | [7]; at 3.7 µM 0% | [7]; at 11.0 µM -1% | [7]; at 33.0 µM 9% | [7]; at 100.0 µM 67% | [8]; [17] -6% | [8]; [18] 47% | [8]; at 50.0 µM 61.5% | [9]; at 1.2 µM 2% | [9]; at 3.7 µM -1% | [9]; at 11.0 µM -6% | [9]; at 33.0 µM 6% | [9]; at 100.0 µM 68% | [10]; [17] 8% | [10]; [18] 34% | [10]; at 50.0 µM 19.4% | [11]; at 1.2 µM 1% | [11]; at 3.7 µM 5% | [11]; [17] 22% | [11]; at 11.0 µM -21% | [11]; at 33.0 µM 22% | [11]; at 50.0 µM 41.4% | [12]; at 1.2 µM -7% | [12]; at 3.7 µM -1% | [12]; at 11.0 µM -13% | [12]; at 33.0 µM 6% | [13]; at 1.2 µM 3% | [13]; at 3.7 µM -1% | [13]; at 11.0 µM -4% | [13]; at 33.0 µM 13% | [14]; at 1.2 µM -4% | [14]; at 3.7 µM 9% | [14]; at 11.0 µM -18% | [14]; at 33.0 µM 17% | [15]; [17] 2% | [16]; at 1.2 µM 5% | [16]; at 3.7 µM 7% | [16]; at 11.0 µM 12% | [16]; at 33.0 µM 35%
